This note sets out measurements from PubChem BioAssay (Tox21).

For assay [1], the target named is Luciferin 4-monooxygenase (Photinus pyralis) (UniProt P08659). The assay is described as follows: qHTS assay to identify small molecule inhibitors of firefly luciferase (AID 1224835). Also: nearly all actives have a fitted effect of over 25% in size. Also: potency is read from the fitted curve at half-maximal effect. The essentials: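 Inhibition of purified Photinus luciferase is measured by luminescence. Substrate levels (D-luciferin, ATP) sit at their KM values. Each compound is tested in a concentration series.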
Luciferin 4-monooxygenase (Photinus pyralis), sequence (P08659 whole entry, looked up): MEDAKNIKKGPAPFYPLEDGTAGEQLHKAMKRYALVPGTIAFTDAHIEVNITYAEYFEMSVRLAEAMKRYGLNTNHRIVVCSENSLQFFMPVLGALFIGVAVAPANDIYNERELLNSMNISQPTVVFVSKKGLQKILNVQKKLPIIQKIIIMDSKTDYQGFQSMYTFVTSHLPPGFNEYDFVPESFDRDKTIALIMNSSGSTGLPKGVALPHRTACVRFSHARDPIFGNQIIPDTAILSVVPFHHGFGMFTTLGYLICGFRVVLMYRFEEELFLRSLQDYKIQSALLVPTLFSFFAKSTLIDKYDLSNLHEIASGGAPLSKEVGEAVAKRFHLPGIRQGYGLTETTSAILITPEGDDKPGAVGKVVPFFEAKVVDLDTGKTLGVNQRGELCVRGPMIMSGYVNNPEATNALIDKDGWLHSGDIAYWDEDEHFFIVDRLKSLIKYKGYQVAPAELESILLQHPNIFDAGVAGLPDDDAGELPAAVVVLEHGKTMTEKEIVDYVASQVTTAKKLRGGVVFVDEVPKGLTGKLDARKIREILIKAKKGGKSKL
For orientation: qHTS replaces the single test concentration by a dilution series.

The nature of assay [2]: qHTS assay to identify small molecule agonists of the constitutive androstane receptor (CAR) signaling pathway - cell viability counter screen (AID 1224836). Also: nearly all actives have a fitted effect of over 45% in size. In a few lines:
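Cells were seeded and incubated 4 hrs. Compounds were added across 15 concentrations together with PK11195 at 0.75 uM final. Plates were incubated 23 hrs at 37 C. CellTiter-Fluor was added and fluorescence measured.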

A short description of assay [3]: qHTS assay to identify small molecule antagonists of the constitutive androstane receptor (CAR) signaling pathway - cell viability counter screen (AID 1224837). Also: nearly all actives have a fitted effect of over 45% in size. The essentials: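 Using CellTiter-Fluor, viability is scored in HepG2 cells stably carrying hCAR and a 2.2kb CYP2B6 reporter after 23 hr compound exposure across 15 concentrations, with CITCO present at 50 nM.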

Assay [4] concerns the target Nuclear receptor subfamily 1 group I member 3 (Homo sapiens) (UniProt Q14994). The assay can be described thus: qHTS assay to identify small molecule antagonists of the constitutive androstane receptor (CAR) signaling pathway (AID 1224838).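 Also: HepG2 cells stably expressing hCAR with CYP2B6 luciferase reporter stimulated by CITCO; nearly all actives have a fitted effect of over 40% in size.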 In a few lines:
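Reporter luminescence was quantified after 24 h exposure of hCAR/CYP2B6-2.2kb double-stable HepG2 cells to compounds at 15 concentrations in the presence of 50 nM CITCO final.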

Assay [5] has the same target. The assay is described as follows: qHTS assay to identify small molecule agonists of the constitutive androstane receptor (CAR) signaling pathway (AID 1224839). Also: nearly all actives have a fitted effect of over 15% in size. Also: potency is read from the fitted curve at half-maximal effect. The essentials:
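Cells were plated and incubated 4 hrs, then dosed with compounds at 15 concentrations. PK11195 was added to 0.75 uM final. After 24 hrs at 37 C, luciferase luminescence was measured.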

The nature of assay [6]: qHTS assay to identify small molecule antagonists of the estrogen related receptor signaling pathway with the pleiotropic PPARgamma coactivator (PGC) from Tox21 10K library - cell viability counter screen (AID 1224840; active = well fitted cell-killing curve with a large enough effect in the repeat runs, not every such curve was filed as active; also: nearly all actives have a fitted effect of over 40% in size). In a few lines: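 Here the PGC/ERR cells serve as a cytotoxicity control: they are exposed to compounds for 17.5 hours at 37 C, and live-cell signal is quantified using CellTiter-Fluor fluorescence.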

Assay [7] is described as follows: qHTS assay to identify small molecule antagonists of the estrogen related receptor signaling pathway with the pleiotropic PPARgamma coactivator (PGC) from Tox21 10K library (AID 1224841; call rule not given here; also: actives are mostly falling curves and most rising ones were filed inactive; nearly all actives have a fitted effect of over 50% in size). In a few lines:
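Each well held 2,000 PGC/ERR cells, pre-incubated six hours (37 C, 5% CO2). Test substances in DMSO were added by pin tool and left for 18 h at 37 C before luciferase detection by One-Glo.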

Assay [8] in a line: qHTS assay to identify small molecule agonists of the estrogen related receptor signaling pathway with the pleiotropic PPARgamma coactivator (PGC) from Tox21 10K library (AID 1224842). Also: nearly all actives have a fitted effect of over 15% in size. Also: potency is read from the fitted curve at half-maximal effect. The essentials: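 Luminescence from One-Glo (30 min, room temperature) measured after PGC/ERR cells had 18 h at 37 C with pinned compound (23 nL in DMSO). Cells had been seeded at 2,000 per well and pre-incubated 6 h.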

Assay [9] in a line: qHTS assay to identify small molecule agonists of the hypoxia (HIF-1) signaling pathway - cell viability counter screen (AID 1224844; calls by dose curve; also: nearly all actives have a fitted effect of over 50% in size). In a few lines: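 Multiplexed with the HRE beta-lactamase assay, this viability read used CellTiter-Glo luminescence (30 min, RT) on HRE-bla ME-180 cells treated 17 hrs with compounds in 0.5% dialyzed FBS medium.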
Assay [10] in a line: qHTS assay to identify small molecule agonists of the hypoxia (HIF-1) signaling pathway (AID 1224846; active = well fitted activation curve with a large enough effect in the signal ratio in the repeat runs, not every such curve was filed as active; the % refers to the signal ratio). The essentials:
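Hypoxia-pathway activation was scored as increased beta-lactamase from an HRE-controlled reporter in ME-180 cells; plated at 2,000 cells per well with 0.5% dialyzed FBS, they were exposed 17 hrs to compounds and then given CCF4-AM.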

Assay [11] in a line: qHTS assay to identify small molecule agonists of H2AX - cell viability counter screen (AID 1224847; calls by dose curve; also: top concentration of the series differs between compounds; nearly all actives have a fitted effect of over 30% in size). The essentials: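 Cytotoxicity counter screen in wild-type CHO-K1 cells: a 3 hr compound treatment at 37C across 15 concentrations, followed by CellTiter-Glo luminescence to gauge viable cells.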
Assay [12] can be described thus: qHTS assay to identify small molecule antagonists of the estrogen related receptor (ERR) signaling pathway from Tox21 library (AID 1224848). Also: nearly all actives have a fitted effect of over 50% in size. Also: potency is read from the fitted curve at half-maximal effect. In a few lines: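 Reading was by luminescence 30 min after ONE-Glo addition. Before that, ERR cells at 2,000 per well had rested 6 h at 37 C/5% CO2 and then received pin-tooled compounds in DMSO for 18 h at 37 C.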
Assay [13] in a line: qHTS assay to identify small molecule agonists of the estrogen related receptor (ERR) signaling pathway from Tox21 library (AID 1224849; calls by dose curve; also: nearly all actives have a fitted effect of over 15% in size). To be noted: ERR reporter cell line, ONE-Glo luciferase, 18 h; at 92.4 µM (top of the series) unless noted. In a few lines: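 Six hours post-seeding at 37 C/5% CO2, ERR cells receive DMSO-solubilised compounds; after 18 h at 37 C, ONE-Glo reagent is applied and luminescence recorded.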

Assay [14] in a line: qHTS RealTime-Glo MT Cell Viability Assay in HEK293 cells - 32 hour (AID 1224868). Also: nearly all actives have a fitted effect of over 50% in size. Also: potency is read from the fitted curve at half-maximal effect. The essentials: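 Reads taken at 0, 8, 16, 24, 32 and 40 h from the same wells. HEK293 cells (600/well) carried RealTime-Glo reagents from seeding, with compound added after a 5 h settle at 37 C.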
Assay [15] in a line: A CellTox Green Cytotoxicity Assay to monitor cytotoxicity in HEK293 cells - 0 hour (AID 1224869). Also: nearly all actives have a fitted effect of over 50% in size. In a few lines: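 Seeding of HEK293 cells together with cytotoxicity dye preceded a 5 h incubation at 37 C/5% CO2. Test compounds in DMSO were then added and fluorescence monitored across 40 h.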
A short description of assay [16]: qHTS RealTime-Glo MT Cell Viability Assay in HepG2 cells - 40 hour (AID 1224870). Also: nearly all actives have a fitted effect of over 50% in size. The essentials:
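Real-time viability: cells seeded at 600 per well together with NanoLuc and cell-permeant prosubstrate, compounds added after 5 h incubation. Luminescence tracked at 0, 8, 16, 24, 32 and 40 h of exposure.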

A short description of assay [17]: qHTS assay to identify small molecule agonists of H2AX (AID 1224845; active = well fitted activation curve with a large enough effect in the signal ratio in the repeat runs, not every such curve was filed as active; the % refers to the signal ratio). In a few lines:
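Phospho-H2AX Ser139 measured by HTRF (ex 320 nm; em 665 and 620 nm) after 24 hr antibody incubation. Compounds, 15 concentrations, 0.76% DMSO, were applied to CHO-K1 cells for 3hr at 37C before lysis.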

A short description of assay [18]: qHTS RealTime-Glo MT Cell Viability Assay in HepG2 cells - 24 hour (AID 1224867). Also: nearly all actives have a fitted effect of over 50% in size. The essentials:
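HepG2 suspension premixed with RealTime-Glo reagents is plated at 600 cells per well and left 5 h at 37 C/5% CO2. Compounds in DMSO then go in, and bioluminescence reflecting viable cell number is recorded over 40 h.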

Assay [19] in a line: qHTS assay to identify small molecule antagonists of the estrogen related receptor (ERR) signaling pathway from Tox21 library - cell viability counter screen (AID 1224834). Also: nearly all actives have a fitted effect of over 30% in size. In a few lines:
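CellTiter-Fluor fluorescence measured; ERR cells; 17.5 h compound incubation at 37 C; 30 min reagent step.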

Assay [20] concerns the target Thyrotropin receptor (Homo sapiens) (UniProt P16473). The assay is described as follows: qHTS assay to identify small molecule agonists of the thyroid stimulating hormone receptor (TSHR) signaling pathway (AID 1224843; calls by dose curve; also: nearly all actives have a fitted effect of over 45% in size). The essentials: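 HEK293 cells stably bearing the thyrotropin receptor were plated at 800 cells/well and challenged with compound (30 min, RT). Accumulated cAMP was quantified via cAMP-d2 competing for cryptate-tagged antibody.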

Molecules are shown by their SMILES. Unmarked numbers belong to inactive results. Results filed as inconclusive are left out. Active and inactive are the calls of the source. Unless noted, calls follow the shape of the dose curve; as a rule, active = well fitted curve in the direction sought with a large enough effect in the repeat runs; inconclusive = weak or mixed curves; inactive = no such curve, though single readings can be large; an effect the other way counts as inactive or inconclusive.
% is scaled to controls: 0 for no effect and ±100 for the full control effect.

Thyrotropin receptor (Homo sapiens), sequence (P16473 whole entry, looked up): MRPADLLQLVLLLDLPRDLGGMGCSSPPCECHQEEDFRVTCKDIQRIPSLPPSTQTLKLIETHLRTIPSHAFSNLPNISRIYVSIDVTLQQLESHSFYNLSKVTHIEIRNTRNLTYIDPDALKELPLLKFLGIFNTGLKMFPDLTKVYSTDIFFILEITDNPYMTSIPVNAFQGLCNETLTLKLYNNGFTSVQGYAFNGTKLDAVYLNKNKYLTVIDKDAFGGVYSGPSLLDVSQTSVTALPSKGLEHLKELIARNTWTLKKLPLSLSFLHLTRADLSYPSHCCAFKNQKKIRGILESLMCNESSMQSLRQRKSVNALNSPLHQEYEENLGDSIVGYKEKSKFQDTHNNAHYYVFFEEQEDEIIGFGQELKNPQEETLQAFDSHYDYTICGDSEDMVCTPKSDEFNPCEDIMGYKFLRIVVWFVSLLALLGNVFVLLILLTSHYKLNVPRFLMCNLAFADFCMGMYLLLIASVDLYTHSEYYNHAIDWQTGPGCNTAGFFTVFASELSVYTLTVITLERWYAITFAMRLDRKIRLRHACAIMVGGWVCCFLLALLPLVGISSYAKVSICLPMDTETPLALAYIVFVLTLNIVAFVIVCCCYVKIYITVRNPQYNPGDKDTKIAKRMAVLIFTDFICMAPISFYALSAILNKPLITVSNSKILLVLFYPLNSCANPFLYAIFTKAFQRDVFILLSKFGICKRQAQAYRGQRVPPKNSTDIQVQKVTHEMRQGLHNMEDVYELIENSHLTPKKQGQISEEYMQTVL
Nuclear receptor subfamily 1 group I member 3 (Homo sapiens), sequence (Q14994 whole entry, looked up): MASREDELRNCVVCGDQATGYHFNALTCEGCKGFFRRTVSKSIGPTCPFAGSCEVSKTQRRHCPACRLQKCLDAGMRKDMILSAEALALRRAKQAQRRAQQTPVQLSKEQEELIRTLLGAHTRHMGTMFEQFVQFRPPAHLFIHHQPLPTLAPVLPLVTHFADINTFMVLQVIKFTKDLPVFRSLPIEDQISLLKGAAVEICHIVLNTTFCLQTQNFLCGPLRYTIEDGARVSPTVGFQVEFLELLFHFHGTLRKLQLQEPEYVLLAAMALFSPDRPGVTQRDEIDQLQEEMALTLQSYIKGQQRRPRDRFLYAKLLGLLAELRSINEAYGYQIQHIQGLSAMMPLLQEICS

For `O=C1CCN(c2ccccc2)N1`, the Potency entry in assay [1], in assay [2], in [3], in assay [4], in [5] and in assay [6] was “inactive” in each case. The Potency entry in assay [7], in assay [8], in [9], in assay [11], in [14] and in assay [15] was “inactive” in each case. Also, the Potency result in assay [16] was “inactive”. Also, in assay [10], the outcome was inactive. The Potency in assay [12] was 17.3 µM (active). For the same compound, the activity change, positive = activation in assay [13] was -36.4%.
Regarding `CCCCc1ccc2nc(NC(=O)OC)[nH]c2c1`, the Potency in [1] is 3.47 µM (active); in [5] it was 5.96 µM (active); in assay [8] it was 3.76 µM (active). Moreover, the Potency result in assay [2], in assay [3], in assay [4], in [6], in assay [7] and in assay [17] was “inactive” each time. The Potency entry in assay [11], in [12], in assay [18], in assay [15] and in assay [16] was “inactive” throughout. For the same compound, the outcome in [10] was inactive. Further, the activity change, positive = activation in assay [13] was 17.3% [at 42.5 µM] (active).
For `CCOC(=O)C(Br)c1ccccc1` (centres undefined), the Potency entry in assay [19], in assay [2], in [3], in [4], in assay [5] and in assay [6] was “inactive” in each case. For the same compound, the Potency entry in assay [20], in assay [9], in [17], in assay [11], in assay [14] and in assay [15] was “inactive” each time. Further, in [16], the Potency entry was “inactive”. For the same compound, the result in assay [10] was inactive.
With `OCCN1CCN(CCO)CC1`, the Potency entry in assay [1], in assay [2], in assay [3], in assay [4], in assay [5] and in [6] was “inactive” throughout. Besides, the Potency entry in [20], in [9], in [17], in [11], in assay [18] and in assay [14] was “inactive” each time. In addition, the Potency entry in [15] and in assay [16] was “inactive” each time. Further, the outcome in assay [10] was inactive.
Consider `NCCCN1CCN(CCCN)CC1`, for which the Potency entry in assay [1], in assay [2], in [3], in assay [4], in assay [5] and in assay [6] was “inactive” throughout. Further, the Potency entry in assay [9], in assay [17], in assay [11], in assay [14], in assay [15] and in assay [16] was “inactive” in each case. Also, the compound was classed as inactive in [10].
`ClC(Cl)Cl`: the Potency entry in assay [19], in assay [2], in assay [5], in assay [6], in assay [20] and in assay [11] was “inactive” throughout. The Potency result in assay [12], in assay [18], in assay [14], in [15] and in [16] was “inactive” in each case. In addition, in assay [13], the activity change, positive = activation was -1.48%.
Turning to `CC(C)NC[C@@H](O)COc1cccc2ccccc12`, the Potency result in assay [19], in assay [2], in [3], in assay [4], in [5] and in [6] was “inactive” in each case. For the same compound, the Potency result in assay [9], in assay [17], in [11], in assay [18], in assay [14] and in [15] was “inactive” throughout. For the same compound, in assay [16], the Potency entry was “inactive”.
`CCCCCOc1ccc(C2SC(=O)NC2=O)cc1OCC` (centres undefined): the Potency entry in [19], in [2], in assay [4], in [6], in [9] and in assay [17] was “inactive” in each case. Further, the Potency result in assay [11], in assay [18], in [14], in assay [15] and in [16] was “inactive” each time. Also, the result in assay [10] was inactive.
Turning to `CCC(=O)c1ccc2c(c1)N(CCCN(C)C)c1ccccc1S2`, the Potency result in [1], in [2], in [3], in assay [4], in assay [5] and in [9] was “inactive” in each case. The Potency entry in [17], in assay [11], in assay [18], in assay [15] and in assay [16] was “inactive” in each case. The call in assay [10] was inactive. The Potency in [14] is 16.9 µM (active).
